Here are results for 22 sequences from the supplement of paper PMC6555819.

This test concerns PPARg DBDmut:RXRa IVT, anti-PPARg (DBD mutation: PPARg1 K132A/R137A, NR concentration 270 nM, RXRa partner concentration 90 nM). In words: PBM binding z-score (relative to random genomic background probes); higher = stronger binding; sequences stand for … in GC…GCGATTGACAGCGTAGAATGAAGG
A digest of the protocol:
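For binding z-scores, the reference was random background probes on custom Agilent 4×180K protein-binding microarrays. These arrays were incubated 1 h with ligand-free nuclear receptor dimers in PBS pH 7.4, 2% milk, 0.02% Triton X-100, 1 mM DTT, 0.2 mg/mL BSA and 0.4 mg/ml salmon testes DNA. Fluorescence was scanned after antibody detection of each partner (one per run) and regression-normalized.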
In turn, TGAATGAGGTTACAAGATCAGGGAACGTTGCAAA had a PBM binding z-score of 0.903.
Consider CCTCGGAGGACAGAAGGACAGAGCTGTCCGCTTT, for which the PBM binding z-score is -0.956.
With ATCCAAAGGTCGTGAGGTGAGTATACAGAAAGGC the figure was 1.39; with CCTTACGGGTGACGAGGTTATAGCACGACGAGCG, 0.21.
The value for CCGACTGGGGCAAGGTTACGATAACGCACAGCCA was -0.0114.
The value for TATACAGGGTGAAAGGCCAGAGTACGAATGTCGA was 1.71; that for CAAACTAGATCAAAGGTCAAAGTCGAGCCAACCA was 1.17.
TCTTGTAGATCAACCAGGTTAAGAAAGCCTGAGT: the PBM binding z-score was -0.047.
In the case of TTAATGAGGTTAAAGATCAGGGAACGTGGCGTCG, the PBM binding z-score was determined as 2.12.
The value for ACTCGGCGGACAAAGGTCAGAGCTACGCCAGTGA was -0.012; that for TCTATGAGTTGATTAGGGCAACCGAAACAGCGGA was -0.00987; that for ATCTCTAGGTAACGAAGTTCAGTGAATGCCGAAC was 0.456.
The value for CTCGAAAGGTCGGTTGAGTTGAGTATACGGATAA was 0.723; that for ACTATTAGTTGATTTAGGGCAACCGATACGACGC was 2.12; that for AGAATGAGGTTATTGAGATCAGGGAATTGCGGTC was 0.606.
The value for ATCTCTAGGTAAGACTCAGTTCAGTGAAGAACGC was 1.18.
Take CCTATTAGTTGACCATACGGGCAACCGAAGCTCG: the PBM binding z-score worked out at 0.889.
With TTACCAAGGTGAAAGGTCCTTGATGCACGCCTTG the figure was -0.24.
As for CCTAGTTGGTCCAGGTCACACACGCTATAGGTAC, the PBM binding z-score amounted to 0.272.
With CCTCGGAGGACAGGAGGTCAGAGCTGTCCGCTTT, the PBM binding z-score was -1.92.
The value for GTACCAAGGTGAATAGATCGTTGATGAGTAGGCG was 0.415; that for CCTACTGGGCCACGAAAGGTCGTTGATTCAGTGA was -0.547.
